# Activity calls are given as the source filed them. Unless noted, no stated cut-off is given here; in the data, active means inhibition above about 80%; inactive means the rest.
# What was measured:
# [1] = growth inhibition, single agent or in combination, cell-based, chromothripsis tumors, cisplatin or BGB combos (AID 1671449); details: LFS_MB_P medulloblastoma cells;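 further: cells exposed for 96 hours; 0% = vehicle DMSO and 100% = killing by high DMSO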
# [2] = growth inhibition, single agent and combos, cell-based, chromothripsis tumors, cisplatin or BGB combos (AID 1671450); details: HDN33 neuroblastoma cells, stronger effect = higher value;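 further: cells exposed to compound for four days; 0% = vehicle DMSO and 100% = cell killing by high DMSO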
# [3] = growth inhibition, single agents and combos, LFS_MB_1R, cell-based, cisplatin or BGB combos, synergistic combos for chromothripsis tumors (AID 1671452); details: LFS_MB_1R medulloblastoma cells, stronger effect = higher value;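 further: cells exposed for 96 hours before readout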
# [4] = growth inhibition, single agents and combos, HTB85, cell-based, BGB or cisplatin IC20 combos, synergistic combos for chromothripsis tumors (AID 1671453); details: HTB85 osteosarcoma cells, drug combinations, stronger effect = higher value;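 further: cells exposed for 96 hours before readout; 0% = vehicle DMSO and 100% = high DMSO killing control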
# [5] = growth inhibition, single agents and combos, CRL2098, cell-based, BGB or cisplatin IC20 combos, synergistic combos for chromothripsis tumors (AID 1671454); details: CRL2098 osteosarcoma cells, drug combinations, stronger effect = higher value;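 further: cells exposed for 96 h before readout; 0% = vehicle DMSO and 100% = killing by high DMSO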
# [6] = growth inhibition, single agents and combos, HD-MB03, cell-based, BGB or cisplatin IC20 combos, synergistic combos for chromothripsis tumors (AID 1671455; in the data active means inhibition above about 83%;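 further: 0% = vehicle DMSO and 100% = high DMSO as cytotoxic control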); details: HD-MB03 medulloblastoma cells, stronger effect = higher value
# [7] = growth inhibition, single agents and combos, UWB1.289, cell-based, BGB or cisplatin combos, synergistic combos for chromothripsis tumors (AID 1671456); details: UWB1.289 ovarian carcinoma cells, stronger effect = higher value;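 further: cells exposed to compound for four days; 0% = vehicle DMSO and 100% = killing by high DMSO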
# [8] = growth inhibition, single agents and combos, LFS_MB_2R, cell-based, cisplatin combos, synergistic combos for chromothripsis tumors (AID 1671457); details: LFS_MB_2R medulloblastoma cells, stronger effect = higher value;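 further: cells exposed to compound for four days before readout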
# [9] = growth inhibition, MDA-MB-436, cell-based, BGB or cisplatin combos, synergistic combos for chromothripsis tumors (AID 1671458; call rule not given here;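 further: cells exposed for 96 hours; 0% = vehicle DMSO and 100% = killing by high DMSO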); details: MDA-MB-436 breast carcinoma growth inhibition, drug combinations, stronger effect = higher value
# [10] = UWB1.289_BRCA1 ovarian cancer growth, cell-based, BGB or cisplatin combinations (AID 1671459); details: UWB1.289 BRCA1 ovarian carcinoma, drug combinations, stronger effect = higher value
# [11] = drug combination toxicity in non-malignant astrocytes – cell-based, BGB or cisplatin IC20 combos, cytotoxicity control for chromothriptic childhood tumor combination screen (AID 1671460); details: Human astrocytes, viability inhibition, drug combinations, at 0.5 µM, stronger effect = higher value;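 further: cells exposed to compounds for 96 hours before viability readout; 0% = vehicle and 100% = killing control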
# [12] = BT084 cell growth, single and combined drugs, ICGC_MB145, cisplatin and BGB IC40 combos (AID 1671461); details: BT084 medulloblastoma cells, drug combinations, stronger effect = higher value;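 further: cells exposed to drugs for 96 hours; 0% = vehicle DMSO and 100% = high DMSO full killing control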
# [13] = RCMB18 cell growth, single agent and combined, cisplatin and BGB IC40 combos (AID 1671462); details: RCMB18 medulloblastoma cells, stronger effect = higher value;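 further: cells exposed to compound for four days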
# [14] = CRL1545 cell growth, single agent and combined, cisplatin and BGB IC20 combos (AID 1671464); details: CRL1545 osteosarcoma cells, stronger effect = higher value;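 further: cells exposed to compound for 96 hours before readout; 0% = vehicle DMSO and 100% = high DMSO killing control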
# [15] = at 0.5 µM, stronger effect = higher value
# [16] = measured here: combination with BGB IC20, at 0.005 µM
# [17] = measured here: combination with BGB IC40, at 0.005 µM
# [18] = measured here: combination with BGB IC40, at 0.05 µM
# [19] = measured here: combination with cisplatin, at 0.5 µM, stronger effect = higher value
# [20] = measured here: combination with cisplatin, at 5 µM, stronger effect = higher value
# [21] = measured here: with BGB IC20 combination, at 0.5 µM
# [22] = measured here: with cisplatin IC20 combination, at 0.5 µM
# [23] = measured here: combination with cisplatin, at 0.5 µM
# [24] = measured here: combination with cisplatin, at 5 µM
# [25] = measured here: with BGB IC20, at 0.5 µM
# [26] = measured here: with BGB IC20, at 5 µM
# [27] = measured here: with cisplatin IC20, at 0.5 µM
# [28] = measured here: with cisplatin IC20, at 5 µM
# [29] = measured here: combination with BGB at IC20, at 0.5 µM
# [30] = measured here: combination with cisplatin at IC20, at 0.5 µM
# [31] = measured here: combo with BGB at IC20, at 0.5 µM
# [32] = measured here: combo with cisplatin at IC20, at 0.5 µM
# [33] = measured here: inhibition with BGB combination, at 0.05 µM
# [34] = measured here: inhibition with cisplatin combination, at 0.05 µM
# [35] = measured here: BGB combination, at 0.5 µM
# [36] = measured here: BGB combination, at 5 µM
# [37] = measured here: cisplatin combination, at 0.5 µM
# [38] = measured here: cisplatin combination, at 5 µM
# [39] = BGB combination, concentration series, at 5 µM
# [40] = cisplatin combination, concentration series, at 5 µM
# [41] = measured here: combo with BGB IC20
# [42] = measured here: combo with cisplatin IC20
# [43] = cisplatin combination, at 0.5 µM
# [44] = measured here: BGB IC40 combination 0.05 uM, at 0.05 µM
# [45] = measured here: BGB IC40 combination, at 0.05 µM
compound,measurement,setting,value
O=c1cc(-c2cccc3c2Sc2ccccc2S3)oc(N2CCOCC2)c1,inhibition,[1]; [15],81.3% (active)
same,inhibition,[1]; [16],-22.8%
same,inhibition,[1]; [17],-15.3%
same,inhibition,[1]; [18],-27.2%
same,inhibition,[1]; [19],108%
same,inhibition,[1]; [20],-58.3%
same,inhibition,"[2]; BGB combo, at 5 µM",-23.9%
same,inhibition,[2]; at 0.5 µM,-20.7% (inactive)
same,inhibition,"[2]; cisplatin combo, at 5 µM",-6.5%
same,inhibition,[2]; [21],-21.1%
same,inhibition,[2]; [22],-8.71%
same,inhibition,"[2]; single agent, at 5 µM",-26.1%
same,inhibition,[3]; at 0.5 µM,-10.6% (inactive)
same,inhibition,[3]; [18],-24.7%
same,inhibition,[3]; [23],9.6%
same,inhibition,[3]; [24],-31.9%
same,inhibition,[4]; at 0.5 µM,-13.7% (inactive)
same,inhibition,[4]; [25],-13.9%
same,inhibition,[4]; [26],-31%
same,inhibition,[4]; [27],-8.83%
same,inhibition,[4]; [28],-19.5%
same,inhibition,"[4]; single agent, at 5 µM",-17.7%
same,inhibition,[5]; at 0.5 µM,-29.5% (inactive)
same,inhibition,[5]; [29],-49.7%
same,inhibition,[5]; [30],-36.1%
same,inhibition,[6]; at 0.5 µM,-12.6% (inactive)
same,inhibition,[6]; [31],-13%
same,inhibition,[6]; [32],-6.59%
same,inhibition,[7]; at 0.5 µM,-9.95% (inactive)
same,inhibition,[7]; [33],-28.4%
same,inhibition,[7]; [34],-10.7%
same,inhibition,[8]; at 0.5 µM,-22.3% (inactive)
same,inhibition,[8]; [23],-27.3%
same,inhibition,[8]; [24],-42.7%
same,inhibition,[9]; at 0.5 µM,-26.6% (inactive)
same,inhibition,[9]; [35],-22.1%
same,inhibition,[9]; [36],-25.2%
same,inhibition,[9]; [37],-36.1%
same,inhibition,[9]; [38],-24.3%
same,inhibition,[10]; [39],-14.2%
same,inhibition,[10]; at 0.5 µM,-17.9% (inactive)
same,inhibition,[10]; [40],-3.21%
same,inhibition,[11],-40.3% (inactive)
same,inhibition,[11]; [41],-56.7%
same,inhibition,[11]; [42],-32.4%
same,inhibition,[12]; at 0.5 µM,-24.9% (inactive)
same,inhibition,[12]; [43],-8.73%
same,inhibition,"[12]; cisplatin combination, at 5 µM",-21.4%
same,inhibition,[12]; [44],-12.1%
same,inhibition,"[12]; single agent, at 5 µM",-39.1%
same,inhibition,[13]; at 0.5 µM,-11.1% (inactive)
same,inhibition,"[13]; cisplatin combo, at 5 µM",5.15%
same,inhibition,[13]; [45],-26.8%
same,inhibition,[13]; [23],-2.95%
same,inhibition,"[13]; single agent, at 5 µM",-8.05%
same,inhibition,[14]; at 0.5 µM,-32.7% (inactive)
same,inhibition,[14]; [21],-8.28%
same,inhibition,[14]; [22],-48.2%
same,inhibition,"[14]; single agent, at 0.05 µM",-20.3%
same,inhibition,"[14]; single agent, at 5 µM",-31.2%
O=c1[nH]c(-c2ccc(C(F)(F)F)cc2)nc2c1CSCC2,inhibition,[1]; [15],-18.1% (inactive)
same,inhibition,[1]; [16],0.844%
same,inhibition,[1]; [17],12.4%
same,inhibition,[1]; [18],-21.3%
same,inhibition,[1]; [19],-36.1%
same,inhibition,[1]; [20],-17.2%
same,inhibition,"[2]; BGB combo, at 5 µM",8.65%
same,inhibition,[2]; at 0.5 µM,-7.61% (inactive)
same,inhibition,"[2]; cisplatin combo, at 5 µM",8.16%
same,inhibition,[2]; [21],-5.54%
same,inhibition,[2]; [22],-17.8%
same,inhibition,"[2]; single agent, at 5 µM",38.9%
same,inhibition,[3]; at 0.5 µM,-9.31% (inactive)
same,inhibition,[3]; [18],-26%
same,inhibition,[3]; [23],-13.9%
same,inhibition,[3]; [24],-59%
same,inhibition,[4]; at 0.5 µM,-23.5% (inactive)
same,inhibition,[4]; [25],-23%
same,inhibition,[4]; [26],-21.9%
same,inhibition,[4]; [27],-30.4%
same,inhibition,[4]; [28],-19.6%
same,inhibition,"[4]; single agent, at 5 µM",3.2%
same,inhibition,[5]; at 0.5 µM,-39.2% (inactive)
same,inhibition,[5]; [29],-20.7%
same,inhibition,[5]; [30],-76.4%
same,inhibition,[6]; at 0.5 µM,-8.71% (inactive)
same,inhibition,[6]; [31],-15.3%
same,inhibition,[6]; [32],-8.24%
same,inhibition,[7]; at 0.5 µM,-2.17% (inactive)
same,inhibition,[7]; [33],-13.9%
same,inhibition,[7]; [34],-26.3%
same,inhibition,[8]; at 0.5 µM,-7.37% (inactive)
same,inhibition,[8]; [23],-7.07%
same,inhibition,[8]; [24],-6.53%
same,inhibition,[9]; at 0.5 µM,-4.6% (inactive)
same,inhibition,[9]; [35],-1.61%
same,inhibition,[9]; [36],-2.42%
same,inhibition,[9]; [37],-18.2%
same,inhibition,[9]; [38],-5.9%
same,inhibition,[10]; [39],-5.61%
same,inhibition,[10]; at 0.5 µM,0.36% (inactive)
same,inhibition,[10]; [40],7.32%
same,inhibition,[11],-1.27% (inactive)
same,inhibition,[11]; [41],0.645%
same,inhibition,[11]; [42],-5.26%
same,inhibition,[12]; at 0.5 µM,-4.59% (inactive)
same,inhibition,[12]; [43],-17.6%
same,inhibition,"[12]; cisplatin combination, at 5 µM",-12.8%
same,inhibition,[12]; [44],7.96%
same,inhibition,"[12]; single agent, at 5 µM",-20.3%
same,inhibition,[13]; at 0.5 µM,-18.1% (inactive)
same,inhibition,"[13]; cisplatin combo, at 5 µM",-47.8%
same,inhibition,[13]; [45],-24.5%
same,inhibition,[13]; [23],-29.6%
same,inhibition,"[13]; single agent, at 5 µM",13.3%
same,inhibition,[14]; at 0.5 µM,-34.9% (inactive)
same,inhibition,[14]; [21],-20.3%
same,inhibition,[14]; [22],-44.5%
same,inhibition,"[14]; single agent, at 0.05 µM",-54.3%
same,inhibition,"[14]; single agent, at 5 µM",-18.2%

# Reference: PubChem BioAssay
